Inconclusive results are not listed. Where a call stands in place of a potency, no number is given. Values without a mark were called inactive. Calls of active or inactive are those of the source. Calls follow the shape of the dose curve; as a rule, active = well fitted curve in the direction sought with a large enough effect; inconclusive = small, poorly fitted or top-dose-only effect, or another doubt; inactive = no such curve, though single readings can be large; an effect the other way counts as inactive or inconclusive.
What was measured:
[1] = ZIKV-mCherry secondary qHTS for Zika virus inhibitors (AID 1347158); also: top concentration of the series differs between compounds
How it was run: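 After overnight seeding at 37 °C, Vero cells receive compound and then ZIKV-mCherry (MOI 1). Following 48-72 h infection, cells are fixed, counterstained with Hoechst, and imaged; percent infected cells is derived from an mCherry intensity cut-off of 450 RFU.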

[2] = test system: Zika virus NS2B-NS3 protease (linked); assay: 384 well plate NINDS AMC confirmatory qHTS for Zika virus inhibitors (AID 1347163); details: Recombinant NS2B-NS3 protease, Ac-VKTGKR-AMC fluorescence; also: potency is read from the fitted curve at half-maximal effect; nearly all actives have a fitted effect of over 50% in size
How it was run: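 Linked protease 5/30/60 nM final; cpds up to 1 mM final, ~15 min preinc. Substrate Ac-VKTGKR-AMC 30 microM final. RT, dark, 25 min; FI ex 355/em 460; normalized to no-enzyme/no-inhibitor ctrls.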

[3] = test system: Zika virus NS2B-NS3 protease (linked construct); assay: 384 well plate NINDS Rhodamine confirmatory qHTS for Zika virus inhibitors (AID 1347164); details: rhodamine-110 peptide substrate fluorescence;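 also: fluorescence from protease cleavage of Ac-LKRR-rhodamine 110 substrate; potency is read from the fitted curve at half-maximal effect; nearly all actives have a fitted effect of over 65% in size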
How it was run: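 Fluorescence at 485/538 nm was measured 25 minutes after adding 10 microM Ac-LKRR-Rd substrate, in the dark at room temperature. The protease (5, 30 or 60 nM final) had been preincubated ~15 minutes with compound; aprotinin as control.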

[4] = Confirmatory screen GU Rhodamine qHTS for Zika virus inhibitors qHTS (AID 1347157); also: nearly all actives have a fitted effect of over 70% in size
How it was run: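 Unlinked NS2B/NS3, 25 nM; Rhod110 peptide, 1.5 microM; compounds, up to 114 microM. Reaction run 15 min at RT in 10 mM Tris-HCl pH 8.0, 0.01% Tween 20; kinetic fluorescence change fitted with a 4-parameter Hill model.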

[5] = Confirmatory screen NINDS Rhodamine qHTS for Zika virus inhibitors (AID 1347161);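 also: purified Zika NS2B-NS3 protease with linked NS2B cofactor domain and Rhodamine110 peptide substrate; series mostly up to about 110 µM; nearly all actives have a fitted effect of over 60% in size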
How it was run: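 Single-chain NS2B-NS3 protease, 25 nM, pH 8.0; compounds preincubated 15 min. Activity: Rhodamine110 release from 1.5 microM substrate over 15 min, room temperature, data fitted to 4-parameter Hill.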

[6] = Tertiary RLuc qRT-PCR qHTS assay for Zika virus inhibitors (AID 1347169); also: top concentration of the series differs between compounds; nearly all actives have a fitted effect of over 55% in size
How it was run: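 Orthogonal cell-based readout: luminescence measured 1-1.5 hrs after adding live-cell Renilla substrate to Vero cells that had been infected with ZIKV-RLuc (MOI 1-2) post-compound, incubated 48-72 hrs at 37 degrees C.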

Row | SMILES | outcome [1] | Potency [2] | Potency [3] | outcome [4] | Potency [5] | activity change, negative = inhibition [6]
1 | O=C(O)Cn1c(C(=O)Nc2nc(-c3ccccc3Cl)cs2)cc2ccccc21 | inactive | 70.8 µM (active) | 28.2 µM (active) |  |  | 
2 | COc1ccccc1Oc1c(NS(=O)(=O)c2ccc(C(C)(C)C)cc2)nc(-c2ncccn2)nc1OCCO |  |  |  | inactive | inactive | 14.1% [at 1.74 µM]

Source: PubChem BioAssay (NCATS)
